# Assay outcomes: PubChem, National Center for Advancing Translational Sciences (NCATS)
# An excerpt weighted towards active compounds, which were near 10% of everything screened.
# ALDH1A1 block – qHTS Assay for Inhibitors of Aldehyde Dehydrogenase 1 (ALDH1A1); Aldehyde dehydrogenase 1A1 (Homo sapiens), P00352; Potency, µM (series often up to 75.3 µM), without a hit: top-dose activity, negative = inhibition, actives largely listed as inhibitors; Purified ALDH1A1, NADH fluorescence, propionaldehyde substrate; 220,000 tested, 7.3% active; AID 1030, 2008;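 further: potency means the concentration at half of the fitted maximal effect; plate controls were no enzyme wells and a reference inhibitor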
# 12-hLO inh – qHTS Assay for Inhibitors of 12-hLO (12-human lipoxygenase). Polyunsaturated fatty acid lipoxygenase ALOX12 (Homo sapiens), P18054. purified 12-hLO, xylenol orange hydroperoxide absorbance. Potency, µM (highest dose often 57.1 µM), for inactives: at the top dose activity change, negative = inhibition, most hits filed as inhibitors. 150,000 tested, 0.12% active; active means well fitted inhibition curve with a large enough effect; inconclusive means small, poorly fitted or top-dose-only effect; further: potency means the concentration at half of the fitted maximal effect; nearly all actives have a fitted effect of over 55% in size
# Target sequence (P18054 whole entry, looked up): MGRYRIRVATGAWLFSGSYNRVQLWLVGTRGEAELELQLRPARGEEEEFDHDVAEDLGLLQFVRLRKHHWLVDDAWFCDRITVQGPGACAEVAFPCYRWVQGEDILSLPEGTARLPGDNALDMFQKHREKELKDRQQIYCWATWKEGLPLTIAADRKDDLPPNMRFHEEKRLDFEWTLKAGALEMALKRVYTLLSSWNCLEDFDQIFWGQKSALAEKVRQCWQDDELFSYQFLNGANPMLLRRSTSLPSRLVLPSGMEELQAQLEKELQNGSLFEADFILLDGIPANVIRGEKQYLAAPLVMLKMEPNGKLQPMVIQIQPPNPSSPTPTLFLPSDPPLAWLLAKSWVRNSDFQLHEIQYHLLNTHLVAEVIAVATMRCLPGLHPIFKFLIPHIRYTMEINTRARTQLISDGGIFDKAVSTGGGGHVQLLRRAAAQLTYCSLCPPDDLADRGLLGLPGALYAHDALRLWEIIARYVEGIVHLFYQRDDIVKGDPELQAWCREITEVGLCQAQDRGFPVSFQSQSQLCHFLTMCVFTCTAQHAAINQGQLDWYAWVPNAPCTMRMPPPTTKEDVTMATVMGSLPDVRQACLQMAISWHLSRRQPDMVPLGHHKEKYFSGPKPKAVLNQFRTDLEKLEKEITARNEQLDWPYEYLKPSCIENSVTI
#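 150 nM 12hLO, 25 mM Hepes pH 7.0 + 0.01% Triton X-100; cpd preinc 15 min RT; 40 uM arachidonic acid, 30 min RT; Fe-XO 30 min; A573/A405 ratio as read-out.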
# PNC inhibitor – High Content Assay for Compounds that inhibit the Assembly of the Perinucleolar Compartment | activity change (PNC), negative = inhibition, % at 10 µM | PC3M PTB-GFP, PNC prevalence imaging, 16 h; stronger effect = lower value | 140,000 tested, 3.1% active;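 active means readout at or below -70, meaning at least 70% loss of cells showing the perinucleolar compartment, a nuclear body marking cancer cells; inconclusive means readout between -30 and a set limit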;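 further: plate controls were DMSO wells for no effect and camptothecin positive control wells for full effect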
#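 PC3M cells stably expressing PTB-GFP, 750–1000 cells/well, treated 16 h at 37 °C with compound (23 nl of library stock), in duplicate. After paraformaldehyde fixation and Hoechst stain, imaged at 20x; PNC prevalence scored by image analysis.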
# LMNA splice mod – qHTS Assay for Modulators of Lamin A Splicing; AID 1487, 2009; 200,000 tested, 0.01% active; HeLa LMNA splicing GFP/RFP minigene ratio, 48 h; Potency, µM (titrated, usually from 46.1 µM), for the others: at the highest dose ratio change, negative = inhibition, usual class: inhibitors; active means well fitted inhibition curve with a large enough effect in the signal ratio, with a control signal flat, not every such curve was filed as active; inconclusive means small, poorly fitted or top-dose-only effect, or effect the other way, or a change in a side signal; the % refers to the signal ratio; further: potency means the concentration at half of the fitted maximal effect
#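 S3 HeLa stable clones carrying a lamin A-EGFP splicing minigene plus DsRed2 were seeded at 600 cells/well in Opti-MEM with 2% FBS, pin-dosed and incubated 48 h at 37°C. Acumen cytometry (488 nm) gave the GFP/RFP total-intensity ratio.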
# HPGD block – qHTS Assay for Inhibitors of HPGD (15-Hydroxyprostaglandin Dehydrogenase). purified HPGD, NADH fluorescence kinetic, PGE2 substrate. Potency, µM, for inactives: at the top dose activity change, negative = inhibition, hits mostly inhibitors. 150,000 tested, 4.3% active. 15-hydroxyprostaglandin dehydrogenase [NAD(+)] (Homo sapiens), P15428; further: potency means the concentration at half of the fitted maximal effect
#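 20 nM HPGD preincubated 15 min at room temperature with compound in 50 mM Tris-HCl pH 8, 0.01% Tween 20. Started with 1 mM NAD+ and 30 uM prostaglandin E2; NADH fluorescence (360/450 nm) read 5 times over 30-s intervals, last minus first.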
# * marks the source's active call; other numbers are inactive results; ? = inconclusive; · = not tested or not shown; [ ] = another dose, or the depositor's remark. Unless noted, the call rests on the fitted dose curve; in most records, active means well fitted inhibition curve with a large enough effect (not every such curve was filed as active); inconclusive means small, poorly fitted or top-dose-only effect, or another doubt; inactive means no such curve, though single readings can be large or run the other way. Unless noted, on the % scale 0 is the no-effect control and ±100 the full control effect.
SMILES,ALDH1A1 block,12-hLO inh,PNC inhibitor,LMNA splice mod,HPGD block
CC(=O)Cn1ncc(Br)c(Br)c1=O,3.5µM*,·,·,·,·
COc1cccc(C2CC(c3c(Cl)cccc3Cl)n3nc(N)nc3N2)c1 (configuration not stated),5%,3%,?,-8%,-9%
Cc1ccc(C(=O)/C=C/c2ccc(-c3ccc(C)cc3)o2)cc1,0.71µM*,-25%,-24,?,7.1µM*
CCc1ccccc1NC(=O)CC1CS(=O)(=O)CC1CC(=O)Nc1ccccc1CC (configuration not stated),11%,-1%,?,-4%,-1%
COc1ccc(CCNC(=O)CCCn2c(SCC#N)nc3ccccc3c2=O)cc1OC,-6%,-6%,-5,3%,-6%
CCNC(=O)CCC(N)C(=O)O (configuration not stated),6%,3%,·,-6%,-4%
CN(C)c1ccnc(Oc2ccc(Cl)cc2)c1C#N,25µM*,-18%,73,-19%,32µM*
Cc1ccc(S(=O)(=O)Nc2cc(C)c(O)c(S(=O)(=O)c3ccc(C)cc3)c2)cc1,0.63µM*,-4%,-4,14%,-11%
COc1ccc(/C=C(/C#N)S(=O)(=O)c2ccc(C)cc2)cc1,-4%,0%,-1,16%,25µM*
COc1ccc(NS(=O)(=O)c2ccc(S(=O)(=O)N3CCCC3)cc2)cc1,1µM*,3%,19,-24%,-4%
COC(=O)C1=C(C(=O)OC)SC2(S1)C(C(=O)OC)=C(C(=O)OC)SC1=C2c2cc(C)ccc2NC1(C)C,8.9µM*,-9%,5,8%,10µM*
C/C(CC(C)(C)c1ccccc1)=N\NS(=O)(=O)c1ccccc1,13µM*,·,·,·,·
CC(c1ccccc1)C1C(C#N)=C(N)OC2=C1C(=O)CCC2 (configuration not stated),14%,6%,34,6%,-15%
CCOC(=O)c1ccc(NC(=S)N(CCN2CCCCCC2)Cc2cccs2)cc1,4%,·,·,?,·
CC(C)C[C@@H](CC(=O)N[C@@H](CCCN)CC(=O)N[C@@H]1CCNC[C@H]1C(=O)N[C@H](CC(=O)N[C@@H](CCC(=O)O)CC(=O)O)Cc1c[nH]c2ccccc12)NC(=O)[C@@H]1CNCC[C@H]1N,-13%,0%,·,·,-5%
CC(C)C(=O)NC(=S)Nc1sc2c(c1C(N)=O)CCCC2,7.1µM*,1%,-109*,1%,14µM*
COc1ccc(C(NC(=O)N2CC(C)OC(C)C2)C(Cl)(Cl)Cl)cc1F (configuration not stated),5%,0%,14,-13%,7%
CC(C)NC(=O)CCn1c(=S)oc2ccccc21,1%,·,·,·,·
COC(=O)c1cc(-c2ccccc2)sc1NC(=O)CN1C(=O)c2ccccc2C1=O,25µM*,-3%,83,-9%,?
Cc1[nH]n(-c2ccccc2)c(=S)c1C=Nc1ccc([N+](=O)[O-])cc1,5.6µM*,?,118,12%,3.5µM*
COc1ccccc1C(=O)Nc1ncc2c(n1)CC(c1ccco1)CC2=O (configuration not stated),8.9µM*,-9%,-3,6%,-6%
COc1ccc(COC(=O)N/C=C/c2ccco2)cc1,28µM*,·,·,·,·
CN1CCN(C(=O)C2CCC(CNS(=O)(=O)c3cccc4cccnc34)CC2)CC1 (configuration not stated),0%,5%,0,4%,16µM*
C=CCn1c(SCC(=O)Nc2sc3c(c2C#N)CCC3)nnc1C1COc2ccccc2O1 (configuration not stated),?,1%,?,-7%,-23%
CC(C)OC(=O)/C(=C/c1cccnc1)NC(=O)c1ccccc1,11%,-1%,-92*,-14%,4%
SMILES,ALDH1A1 block,12-hLO inh,PNC inhibitor,LMNA splice mod,HPGD block
CCOC(=O)C1CCN(C(=O)N(C)C)CC1,6%,-8%,?,5%,-17%
CCOC(=O)c1c(/N=C/C2C(=O)CC(C)(C)CC2=O)sc2c1CCCC2,8.9µM*,·,·,-12%[46 µM],·
Cc1ccc(-c2noc(CCC(=O)NCCN3CCOCC3)n2)cc1,2%,0%,0,14%,-4%
CCOC(=O)c1cnc(SC)nc1Sc1ccccc1Cl,6%,0%,-104*,10%,16µM*
CCCCOc1ccc(C(=O)NNC(=S)NC(=O)CC)cc1,-2%,-18%,?,?,-2%
CCC(C)NCC(=O)Nc1sc2c(c1C(N)=O)CCC2 (configuration not stated),-8%,4%,22,14%,-13%
Cc1cccc(-n2c(=S)[nH]c3c(oc4ccccc43)c2=O)c1,?,-1%,0,?,-11%
COC(=O)c1sccc1NC(=S)N1CCCCC1,7.9µM*,-7%,-16,0%,?
